According to PubChem BioAssay (EPA / NIEHS):
The source made the active and inactive calls. The calls were made as follows: active = hit-call score of the fitted dose curve at least 0.9, where 1 is the maximum; inactive = score below 0.9.

Key:
Details in all cases: mRNA level, 48 h; actives raise or lower the signal
[1] = read-out: Fatty acid synthase (Homo sapiens) (UniProt P49327); experiment: LTEA_HepaRG_FASN: Life Technologies and Expression Analysis (LTEA) Assay for Fatty Acid Synthase (FASN) using HepaRG (AID 2283448)
Method in brief: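 Differentiated HepaRG cells in serum-free induction medium exposed 48 h in duplicate to eight half-log concentrations, top 100 uM, 0.5% DMSO. FASN mRNA by qRT-PCR normalised to ACTB, GAPDH, POLR2A; bidirectional fit versus DMSO.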

[2] = read-out: Cyclin D2 (CCND2), CCND2 (gene 894); experiment: LTEA_HepaRG_CCND2: Life Technologies and Expression Analysis (LTEA) Assay for Cyclin D2 (CCND2) using HepaRG (AID 2283449);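 also: CCND2 transcript measured by TaqMan qRT-PCR and normalised to three housekeeping genes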
Method in brief: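 Chemicals in 0.5% DMSO, eight half-log concentrations from 100 uM top, were applied in duplicate for 48 h to human HepaRG cells in serum-free induction medium. CCND2 mRNA by TaqMan qRT-PCR, normalised to ACTB/GAPDH/POLR2A; bidirectional fit versus DMSO.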

[3] = read-out: Cyclin Dependent Kinase Inhibitor 1A (CDKN1A), CDKN1A (gene 1026); experiment: LTEA_HepaRG_CDKN1A: Life Technologies and Expression Analysis (LTEA) Assay for Cyclin Dependent Kinase Inhibitor 1A (CDKN1A) using HepaRG (AID 2283450)
Method in brief: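 Read-out is CDKN1A mRNA by TaqMan qRT-PCR, normalized to three housekeeping genes and fitted in both directions against the DMSO baseline. Human HepaRG cells were treated 48 h with test chemicals up to 100 uM in half-log steps, 0.5% DMSO.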

[4] = read-out: Cyclin D1 (CCND1), CCND1 (gene 595); experiment: LTEA_HepaRG_CCND1: Life Technologies and Expression Analysis (LTEA) Assay for Cyclin D1 (CCND1) using HepaRG (AID 2283451)
Method in brief: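 HepaRG plated 48 h, medium switched to serum-free induction medium, chemicals added in duplicate (top 100 uM, half-log steps, 0.5% DMSO) for 48 h, cells lysed, RNA measured by TaqMan qRT-PCR.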

[5] = read-out: catalase (CAT), CAT (gene 847); experiment: LTEA_HepaRG_CAT: Life Technologies and Expression Analysis (LTEA) Assay for catalase (CAT) using HepaRG (AID 2283452)
Method in brief: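 HepaRG cells in serum-free induction medium, 0.5% DMSO vehicle, exposed 48 h in duplicate over 8 half-log concentrations from 100 uM. CAT mRNA measured by qRT-PCR, normalized to ACTB, GAPDH, POLR2A; bidirectional fit versus DMSO.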

[6] = read-out: flavin-containing dimethylaniline monooxygenases 3 (FMO3), FMO3 (gene 2328); experiment: LTEA_HepaRG_FMO3: Life Technologies and Expression Analysis (LTEA) Assay for flavin-containing dimethylaniline monooxygenases 3 (FMO3) using HepaRG (AID 2283453)
Description: LTEA_HepaRG is a cell based, multiplexed-readout assay that uses HepaRG, a human liver cell line, with measurements taken at 48 hours after chemical dosing on a 96-well plate.LTEA_HepaRG_FMO3 is one of 102 assay component(s) measured in the LTEA HepaRG cell culture assay. It is a marker of NR mediated metabolism.Data from the assay component LTEA_HepaRG_FMO3 was analyzed into 1 endpoint. This assay endpoint, LTEA_HepaRG_FMO3, was analyzed with bidirectional fitting relative to DMSO as the negative control and baseline of activity. Using a type of inducible reporter, measures of mRNA induction for gain or loss-of-signal activity can be used to understand regulation of transcription factor activity. To generalize the intended target to other relatable targets, this assay endpoint is annotated to the oxidoreductase intended target family, where the subfamily is […].
A total of 1060 chemcials from the ToxCast library were tested in eight-point concentration-response experiments. Cell culture and cytotoxicity assays were conducted at Thermo Fisher Scientific's Custom Services facility (Madison, WI). […] Fluidigm's 96.96 Dynamic ArrayTM (Fluidigm, Amsterdam, the Netherlands) technology was used for gene expression analyses by quantitative reverse transcription polymerase chain reaction (qRT-PCR, performed by Quintiles/Expression Analysis, Durham, NC)89. […]

[7] = read-out: Cytochrome P450 (CYP1A1), CYP1A1 (gene 1543); experiment: LTEA_HepaRG_CYP1A1: Life Technologies and Expression Analysis (LTEA) Assay for Cytochrome P450 (CYP1A1) using HepaRG (AID 2283454)
Method in brief: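 HepaRG, 48 h post-plating switched to serum-free induction medium; 8-pt conc-response (top 100 uM, half-log, 0.5% DMSO), duplicates, 48 h. Lysis in RLT, TaqMan qRT-PCR for CYP1A1; gain or loss vs DMSO.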

[8] = read-out: CFLAR gene, CFLAR (gene 8837); experiment: LTEA_HepaRG_CFLAR: Life Technologies and Expression Analysis (LTEA) Assay for CFLAR gene using HepaRG (AID 2283455)
Method in brief: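 Differentiated HepaRG cells in serum-free induction medium were exposed 48 h in duplicate to eight half-log concentrations up to 100 uM in 0.5% DMSO; mRNA measured by TaqMan qRT-PCR, normalized to ACTB, GAPDH, POLR2A; bidirectional fitting versus DMSO.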

[9] = read-out: Forkhead box O1 (FOXO1), FOXO1 (gene 2308); experiment: LTEA_HepaRG_FOXO1: Life Technologies and Expression Analysis (LTEA) Assay for Forkhead box O1 (FOXO1) using HepaRG (AID 2283456)
Method in brief: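 Differentiated HepaRG cells, in serum-free induction medium with 0.5% DMSO, exposed 48 h in duplicate to 8-point half-log series from 100 uM. FOXO1 mRNA measured by TaqMan qRT-PCR, normalized to ACTB, GAPDH, POLR2A; bidirectional fit versus DMSO.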

Measured: outcome

Sequence of Fatty acid synthase (Homo sapiens) (P49327 whole entry, looked up): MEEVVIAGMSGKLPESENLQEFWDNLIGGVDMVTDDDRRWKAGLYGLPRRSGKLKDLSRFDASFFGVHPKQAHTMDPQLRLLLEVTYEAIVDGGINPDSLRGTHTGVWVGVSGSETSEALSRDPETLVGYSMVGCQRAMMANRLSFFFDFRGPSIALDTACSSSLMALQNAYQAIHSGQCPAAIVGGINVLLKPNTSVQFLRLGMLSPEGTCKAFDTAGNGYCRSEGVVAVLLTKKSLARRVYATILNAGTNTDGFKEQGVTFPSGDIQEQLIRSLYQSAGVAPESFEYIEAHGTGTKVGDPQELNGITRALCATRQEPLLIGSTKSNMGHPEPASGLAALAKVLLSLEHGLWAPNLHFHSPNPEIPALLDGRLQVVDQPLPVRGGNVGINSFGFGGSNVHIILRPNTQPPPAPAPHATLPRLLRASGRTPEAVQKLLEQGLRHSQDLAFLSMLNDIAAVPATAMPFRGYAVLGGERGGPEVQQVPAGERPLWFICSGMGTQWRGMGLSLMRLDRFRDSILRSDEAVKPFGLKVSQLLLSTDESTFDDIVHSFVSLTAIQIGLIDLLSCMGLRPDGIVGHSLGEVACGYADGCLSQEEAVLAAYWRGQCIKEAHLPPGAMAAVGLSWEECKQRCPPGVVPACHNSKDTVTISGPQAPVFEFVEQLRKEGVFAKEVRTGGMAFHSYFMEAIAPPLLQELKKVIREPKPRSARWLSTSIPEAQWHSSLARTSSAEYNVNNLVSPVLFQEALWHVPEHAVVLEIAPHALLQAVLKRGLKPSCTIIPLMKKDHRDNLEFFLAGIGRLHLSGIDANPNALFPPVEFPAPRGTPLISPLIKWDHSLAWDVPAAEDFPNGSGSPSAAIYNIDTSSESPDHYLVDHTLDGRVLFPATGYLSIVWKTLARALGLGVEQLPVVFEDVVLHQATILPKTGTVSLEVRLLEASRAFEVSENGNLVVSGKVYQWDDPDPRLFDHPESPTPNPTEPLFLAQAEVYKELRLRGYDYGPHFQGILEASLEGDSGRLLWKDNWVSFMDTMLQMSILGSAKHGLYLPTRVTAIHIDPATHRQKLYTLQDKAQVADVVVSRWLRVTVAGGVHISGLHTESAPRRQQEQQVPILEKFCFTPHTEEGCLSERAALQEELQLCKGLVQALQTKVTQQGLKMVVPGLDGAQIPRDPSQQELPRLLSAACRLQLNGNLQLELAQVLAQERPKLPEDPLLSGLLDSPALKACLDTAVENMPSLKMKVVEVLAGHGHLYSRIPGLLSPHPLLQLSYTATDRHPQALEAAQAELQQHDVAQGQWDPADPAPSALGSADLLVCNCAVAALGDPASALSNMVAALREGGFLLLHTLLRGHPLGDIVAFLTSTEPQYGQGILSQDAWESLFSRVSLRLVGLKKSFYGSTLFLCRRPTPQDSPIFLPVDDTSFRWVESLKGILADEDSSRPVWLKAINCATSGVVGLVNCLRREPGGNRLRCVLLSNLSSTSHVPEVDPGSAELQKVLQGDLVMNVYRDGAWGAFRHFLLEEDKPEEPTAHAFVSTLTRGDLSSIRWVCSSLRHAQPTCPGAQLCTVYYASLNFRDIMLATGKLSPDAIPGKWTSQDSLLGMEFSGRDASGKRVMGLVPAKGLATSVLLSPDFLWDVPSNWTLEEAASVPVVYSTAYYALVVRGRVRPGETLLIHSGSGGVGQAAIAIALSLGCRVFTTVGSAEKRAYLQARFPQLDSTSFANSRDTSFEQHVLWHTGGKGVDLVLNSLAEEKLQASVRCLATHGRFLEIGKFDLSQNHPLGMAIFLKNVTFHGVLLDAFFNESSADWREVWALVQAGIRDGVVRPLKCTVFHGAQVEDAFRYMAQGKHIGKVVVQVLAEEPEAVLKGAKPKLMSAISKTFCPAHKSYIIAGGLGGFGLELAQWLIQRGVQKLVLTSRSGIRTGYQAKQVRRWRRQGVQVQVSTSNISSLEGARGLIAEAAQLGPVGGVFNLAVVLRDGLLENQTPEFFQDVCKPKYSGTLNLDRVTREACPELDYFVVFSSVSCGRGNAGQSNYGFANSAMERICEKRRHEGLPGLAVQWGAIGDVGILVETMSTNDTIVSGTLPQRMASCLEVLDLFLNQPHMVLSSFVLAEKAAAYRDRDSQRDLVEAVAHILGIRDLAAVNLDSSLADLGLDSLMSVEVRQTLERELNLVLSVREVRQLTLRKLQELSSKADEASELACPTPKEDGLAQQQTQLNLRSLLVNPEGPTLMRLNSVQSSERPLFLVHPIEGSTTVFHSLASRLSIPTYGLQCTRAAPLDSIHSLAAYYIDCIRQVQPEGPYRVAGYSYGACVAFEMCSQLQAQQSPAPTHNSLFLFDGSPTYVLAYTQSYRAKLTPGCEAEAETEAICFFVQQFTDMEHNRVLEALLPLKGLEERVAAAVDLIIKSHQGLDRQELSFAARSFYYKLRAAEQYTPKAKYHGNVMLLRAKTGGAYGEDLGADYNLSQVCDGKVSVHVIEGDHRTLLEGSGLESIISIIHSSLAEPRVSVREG

O=C(O)c1ccc([N+](=O)[O-])cc1
inactive: all assays above
